“And” between values parts separate entries of the source, which are not always exact repeats. Equal entries are not always repeated. Records with an inconclusive call do not appear. The source made the active and inactive calls. Unless noted, calls follow the shape of the dose curve; as a rule, active = well fitted curve in the direction sought with a large enough effect; inconclusive = small, poorly fitted or top-dose-only effect, or another doubt; inactive = no such curve, though single readings can be large or run the other way.

Assay [1] is described as follows: qHTS Assay for Identifying Gametocytocidal Compounds (AID 743244). Also: potency is read from the fitted curve at half-maximal effect.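 As to max response: % is scaled to controls: 0 for no effect and ±100 for the full control effect; actives lower the fluorescent signal which means gametocytes are killed.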 To be noted: P. falciparum 3D7 stage III-V gametocytes, alamarBlue, 72 h; max response: stronger effect = lower value. The method, boiled down: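 Compounds are pinned into medium, gametocytes (stage III–V, 3D7, 20,000 cells/well) added, and plates held 72 h at 37 °C in 5% CO2. AlamarBlue follows for 24 h before fluorescence reading.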

For assay [2], the target named is T1, Hexokinase-4 (Homo sapiens) + Glucokinase regulatory protein (Homo sapiens) (UniProt P35557+Q14397). Put plainly: qHTS assay for inhibitors of recombinant human GCK-GKRP interaction: ADP-Glo assay (AID 743206).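 Also: plate controls were DMSO plus enzyme for no effect and no enzyme for full effect.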 The method, boiled down: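 Pin-transferred compounds meet a 15 nM GST-GCK/15 nM FLAG-GKRP/2 uM S6P mix (dispense concentrations). ATP is then added to 0.4 mM final with 5 mM glucose, and the reaction runs 60 min at room temperature. ADP is quantified luminescently.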
A general note: Quantitative high-throughput screening tests each substance at several concentrations.

In assay [3] the target is T1, Hexokinase-4 (Homo sapiens) + Glucokinase regulatory protein (Homo sapiens). Put plainly: qHTS assay for inhibitors of recombinant human GCK-GKRP interaction: HTRF assay (AID 743207).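 Also: 0% = DMSO with GCK present and -100% = DMSO wells lacking GCK.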 A digest of the protocol: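 Titration screening format: recombinant GST-GCK and FLAG-GKRP at 5 nM, S6P at 2 uM, labelled anti-tag antibodies, 60 min at RT, dual-wavelength HTRF readout.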

Assay [4] is described as follows: qHTS profiling of the MIPE4 collection as inhibitors of Plasmodium falciparum (DD2) proliferation (AID 743345; call rule not given here). To be noted: P. falciparum Dd2 in erythrocytes, SYBR Green DNA, 72 h; at 28.5 µM (top of the series). A digest of the protocol:
(§1)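 Parasite DNA was quantified by SYBR Green I fluorescence (ex 485, em 535 nm) after overnight lysis in saponin/Triton buffer at room temperature. Cultures at 0.3% parasitemia and 2.5% hematocrit were first exposed to compound for 72 h at 37 C; signals were normalised to artemisinin (0.29 uM) and vehicle wells.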

The nature of assay [5]: qHTS profiling of the MIPE4 collection as inhibitors of Plasmodium falciparum (HB3) proliferation (AID 743347; call rule not given here;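 also: plate controls were DMSO vehicle wells for no effect and artemisinin wells for full effect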). To be noted: P. falciparum HB3 in erythrocytes, SYBR Green DNA, 72 h; at 28.5 µM (top of the series). The method, boiled down: as §1

T1 sequence (P35557 whole entry, looked up): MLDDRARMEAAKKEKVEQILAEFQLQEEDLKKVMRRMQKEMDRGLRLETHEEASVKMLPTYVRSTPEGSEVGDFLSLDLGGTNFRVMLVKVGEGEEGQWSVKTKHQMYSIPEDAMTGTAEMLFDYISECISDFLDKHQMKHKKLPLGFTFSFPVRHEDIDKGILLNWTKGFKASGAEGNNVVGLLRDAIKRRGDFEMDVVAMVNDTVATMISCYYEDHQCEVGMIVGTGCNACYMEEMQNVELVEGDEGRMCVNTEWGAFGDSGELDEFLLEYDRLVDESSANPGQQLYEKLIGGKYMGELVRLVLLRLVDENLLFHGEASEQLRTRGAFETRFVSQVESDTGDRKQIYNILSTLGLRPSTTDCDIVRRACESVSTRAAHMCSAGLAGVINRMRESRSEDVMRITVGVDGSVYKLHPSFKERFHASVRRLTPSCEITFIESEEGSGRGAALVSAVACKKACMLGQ
T1 sequence (Q14397 whole entry, looked up): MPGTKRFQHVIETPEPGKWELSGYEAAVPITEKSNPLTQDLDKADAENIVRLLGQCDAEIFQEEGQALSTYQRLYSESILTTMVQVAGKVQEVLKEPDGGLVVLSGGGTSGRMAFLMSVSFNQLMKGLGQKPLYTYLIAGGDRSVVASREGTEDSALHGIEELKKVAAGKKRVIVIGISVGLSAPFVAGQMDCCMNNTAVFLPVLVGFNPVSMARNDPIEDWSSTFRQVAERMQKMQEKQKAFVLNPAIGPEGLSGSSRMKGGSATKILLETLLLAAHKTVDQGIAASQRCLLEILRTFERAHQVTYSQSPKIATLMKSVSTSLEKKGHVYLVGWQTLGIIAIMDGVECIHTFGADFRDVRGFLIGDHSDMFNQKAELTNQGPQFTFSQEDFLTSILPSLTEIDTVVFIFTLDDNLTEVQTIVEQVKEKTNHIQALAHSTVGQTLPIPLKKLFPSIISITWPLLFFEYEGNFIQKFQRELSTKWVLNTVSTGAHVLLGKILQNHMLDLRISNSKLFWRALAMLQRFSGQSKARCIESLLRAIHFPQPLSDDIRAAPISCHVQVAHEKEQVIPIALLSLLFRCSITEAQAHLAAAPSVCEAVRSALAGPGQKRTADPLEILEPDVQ

As for `CC1=C2[C@H]3OC(=O)[C@@H](C)[C@@H]3CC[C@@]2(C)C=CC1=O`, the max response in assay [1] was 4.47% (inactive).
On to `NCc1cccnc1`, for which the max response in assay [1] was -3.33% (inactive).
For `CN(C)C(=S)SC(=S)N(C)C`, the Potency in assay [1] was 0.794 µM (active).
In the case of `COc1cc(N)c(Cl)cc1C(=O)NC1CN2CCC1CC2` (stereo unspecified), the max response in assay [1] is -2.64% (inactive).
On to `CCN(CC)CCCN(c1ccccc1)C1Cc2ccccc2C1`, for which the Potency in assay [1] was 8.91 µM (active).
Regarding `C[C@]12Cc3nonc3C[C@@H]1CC[C@@H]1[C@@H]2CC[C@@]2(C)[C@H]1CC[C@]2(C)O`, the max response in assay [1] is -3.73% (inactive).
As for `NC(=O)CN1CCCC1=O`, the result in assay [2] and in assay [3] was inactive. In addition, in assay [1], the max response was 0.359% (inactive) and -8.59% (inactive).
Consider `COC(=O)C1=CCCN(C)C1`, for which the outcome in assay [2] and in assay [3] was inactive. Moreover, the max response in assay [1] was 7.57% (inactive) and 6.37% (inactive). The same compound came in with a parasite growth remaining, % of DMSO control (lower = more inhibition) in assay [4] of 98.7%. Further, in assay [5], the growth, % of control was 93%.
Regarding `CC[C@H](O)C(C[C@H](C)N(C)C)(c1ccccc1)c1ccccc1`, in assay [1], the max response is -14.1% (inactive).
On to `C[C@H]1CNCCc2ccc(Cl)cc21`, for which the max response in assay [1] is 16.3% (inactive).
As to `CC(C)=C[C@@H]1[C@@H](C(=O)OCc2coc(Cc3ccccc3)c2)C1(C)C`, in assay [1], the max response is -1.71% (inactive).
Regarding `C[C@H](N)[C@H](O)c1ccc(O)c(O)c1`, the max response in assay [1] is -0.0676% (inactive).
Consider `CCCCCOc1ccc(C2SC(=O)NC2=O)cc1OCC` (stereo unspecified), for which the max response in assay [1] is 38.7% (inactive).
As for `COP(=S)(OC)Oc1ccc(S(N)(=O)=O)cc1`, the max response in assay [1] is 5.01% (inactive).
For the compound `C[C@]12C=CC(=O)C=C1CC[C@@H]1[C@@H]2CC[C@@]2(C)[C@H]1CC[C@]2(C)O`, the max response in assay [1] was -4.85% (inactive).
`COc1ccc(C(=O)N2CCCC2=O)cc1`: the outcome in assay [2] and in assay [3] was inactive. Also, the max response in assay [1] was -3.61% (inactive) and 29.8% (inactive). The same compound gave a parasite growth remaining, % of DMSO control (lower = more inhibition) in assay [4] of 19.7%. For the same compound, in assay [5], the growth, % of control is 103%.

Source of the values: PubChem BioAssay (NCATS).
